Only a sample is shown.
PostGolgi ctrl = growth of the yeast control strain, post-Golgi counter-screen; efflux-deficient yeast background strain, growth absorbance A615, 16 h; inhibition, % at 10 µM; 5% of 98,000 active
CYP2C19 inhib = human CYP2C19 inhibition; CYP2C19 Supersomes, luciferin-H EGE luminescence, 30 min; 21% of 96,000 active; inhibition, % at 5 µM; P33261; AID 778;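 active = CYP2C19 inhibition above a set limit at 5 µM in the primary screen, cut at about 50% in these data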
Target sequence (P33261 whole entry, looked up): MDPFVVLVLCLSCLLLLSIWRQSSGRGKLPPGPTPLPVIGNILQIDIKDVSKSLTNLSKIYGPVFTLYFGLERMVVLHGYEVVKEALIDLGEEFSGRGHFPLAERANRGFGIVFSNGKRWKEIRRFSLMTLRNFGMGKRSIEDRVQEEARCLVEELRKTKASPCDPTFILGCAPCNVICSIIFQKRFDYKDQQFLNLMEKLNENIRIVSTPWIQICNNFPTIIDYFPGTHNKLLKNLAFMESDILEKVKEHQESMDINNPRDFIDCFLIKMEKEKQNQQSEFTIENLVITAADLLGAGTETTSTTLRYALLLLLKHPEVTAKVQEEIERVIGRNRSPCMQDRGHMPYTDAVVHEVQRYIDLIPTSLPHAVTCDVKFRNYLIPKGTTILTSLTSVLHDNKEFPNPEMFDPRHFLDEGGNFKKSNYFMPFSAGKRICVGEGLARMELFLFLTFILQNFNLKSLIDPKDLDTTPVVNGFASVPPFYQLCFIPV
CYP2C9 inh = blocks human cytochrome P450 2C9 | CYP2C9 Supersomes, luciferin-H conversion, luminescence | 20% of 96,000 active | AID 777 | inhibition, % at 5 µM;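 active = blocking of liver enzyme CYP2C9 beyond about 50% at 5 µM, limit read from the data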
PostGolgi yeast = growth inhibition of a yeast mutant, post-Golgi transport screen | inhibition, % at 10 µM | 0.9% of 98,000 active | post-Golgi transport phenotypic cell assay;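 note: yeast cells grown in 1536-well plates; yeast grown about 18 h at 30C before absorbance read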
CYP2C9 activ = CYP2C9 (human) activation; P11712; recombinant CYP2C9, luciferin-H conversion, luminescence; active compounds read high; factor 1 = untreated enzyme, 0 = blocked; activation factor at 5 µM; 1.4% of 96,000 active; AID 1024;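 active = activation factor of 2 or more for CYP2C9 at a 5 µM dose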
CYP2C19 activ = activators of human cytochrome P450 2C19 | AID 1025 | recombinant CYP2C19, luciferin-H EGE luminescence; active compounds read high; 0 = fully inhibited enzyme, 1 = untreated enzyme | activation factor at 5 µM | 96,000 tested, under 10 active | P33261;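 active = activation factor of at least 2 at 5 µM in the primary screen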
Hits are given with their value; . = inactive; / = no result given. Cut-off read from the data, not from the text of the source, unless noted: active = inhibition above about 30%; inactive = the rest.

SMILES	PostGolgi ctrl	CYP2C19 inhib	CYP2C9 inh	PostGolgi yeast	CYP2C9 activ	CYP2C19 activ
Cc1cc(C(F)F)n2nc(C(=O)Nc3ccccc3Br)nc2n1	.	.	.	.	.	.
Cn1c(=O)c2c(nc(N3CCOCC3)n2C)n(C)c1=O	.	.	.	.	.	.
Fc1ccc(Oc2nccc(-c3ccc(Cl)cc3)n2)cc1	.	.	.	.	.	.
O=C(NCN1C(=O)C2C3C=CC(C3)C2C1=O)OC1CCCCC1 (configuration not stated)	.	.	.	.	.	.
CC1Cc2nc(SCC(=O)Nc3nccs3)n(C)c(=O)c2S1 (configuration not stated)	.	.	.	.	.	.
COC(=O)c1cc(COc2ccc3oc(C)c(C(=O)OC)c3c2)c(C)o1	.	.	.	.	.	.
CC1(c2ccc(Cl)cc2Cl)OCC(Cn2ccnc2)O1 (configuration not stated)	.	99	83	.	.	.
Cc1n[nH]c(C)c1S(=O)(=O)N(CC(=O)Nc1ccc2c(c1)OCCO2)c1ccc(C(C)C)cc1	.	.	68	.	.	.
CC1(C)CC(=O)C2=C(C1)N(Cc1ccco1)C(=O)C2(NC(=O)C1CCCCC1)C(F)(F)F (configuration not stated)	.	.	50.9	.	.	.
CN(C)c1ccc(CNc2ccc3c(c2)ncn3C)cc1	.	70	.	.	.	.
O=C(Nc1nncs1)c1cccc(S(=O)(=O)N2CCCC2)c1	.	.	.	.	.	.
CC1=NN(C(N)=S)C(=O)C1N=Nc1ccccc1C (configuration not stated)	30	/	/	.	/	/
Nc1c(S(=O)(=O)c2cccc(Cl)c2)c2nc3ccccc3nc2n1CCN1CCOCC1	.	.	.	.	.	.
C=CCn1nnnc1SCC(=O)Nc1ccccc1C(=O)OC	.	91	.	.	.	.
CCn1c(SCc2nc(-c3ccc(OC)c(OC)c3)no2)nnc1-c1cccs1	.	.	.	.	.	.
CCOC(=O)C1CCCN(Cc2sccc2C)C1 (configuration not stated)	.	.	.	.	.	.
COc1ccc(N(CC(=O)N2c3ccccc3CC2C)S(=O)(=O)c2c(C)noc2C)cc1 (configuration not stated)	.	88	92	.	.	.
Cc1ccc2[nH]c3c(c2c1)CN(C(=O)CN1c2ccc(F)cc2CCC1C)CC3 (configuration not stated)	32	.	.	.	.	.
CCOC(=O)c1cn(-c2nc(-c3ccc(Cl)cc3)cs2)c2c(F)c(N3CC(C)OC(C)C3)c(F)cc2c1=O (configuration not stated)	.	.	.	.	.	.
O=C(CCC(=O)Nc1ccc(Oc2ccccc2)cc1)NCCO	.	.	.	.	.	.
Cc1c(-n2cc(C(=O)c3ccccc3O)cc(C#N)c2=O)c(=O)n(-c2ccccc2)n1C	.	.	.	.	.	.
CCOc1ccccc1N1CCN(Cc2ccco2)CC1	.	51.1	.	.	.	.
CC(C)CC(=O)N1CCN(S(C)(=O)=O)CC1	.	.	.	.	.	.
CCOc1ccc(C(=O)/C=C/c2ccc(SC)cc2)cc1	.	62	.	.	.	.
COCCCNC(=O)C1C2C=CC3(CN(Cc4ccc(C)cc4)C(=O)C13)O2 (configuration not stated)	33	.	.	.	.	.
SMILES	PostGolgi ctrl	CYP2C19 inhib	CYP2C9 inh	PostGolgi yeast	CYP2C9 activ	CYP2C19 activ
COc1cccc(-c2cn3nc(C)c(C)nc3n2)c1	.	83	.	.	.	.
CSc1nc(Oc2ccc3ccccc3c2)c2ccccc2n1	.	.	.	.	.	.
O=C(Cn1cnc2c(oc3ccccc32)c1=O)N1CCN(c2ccccc2)CC1	.	.	.	.	.	.
CCOC(=O)N1CCN(S(=O)(=O)c2cccc3cccnc23)CC1	.	91.2	.	.	3.3	.
Cc1ccc(SCC(=O)NCc2cccnc2)cc1	.	.	.	.	.	.
COc1cc(NC(=O)Cn2nc(C(F)(F)F)c3c2CCCC3)cc(OC)c1OC	.	.	.	.	.	.
Cc1nc(SCc2c(F)cccc2Cl)c2c(=O)n(C)c(=O)n(C)c2n1	.	.	.	.	.	.
CCCNC(=O)C1CCN(S(=O)(=O)c2ccc(-c3nn[nH]n3)cc2)CC1	.	.	83.2	.	.	.
Cc1cc(C)n2c(SCc3ccccc3Cl)nnc2n1	39	.	.	.	2.8	.
Cc1[nH]c2ccccc2c1C(=O)CN1CCC(C)CC1	.	.	.	.	.	.
COc1ccc(CCN(C(=O)c2cccc(F)c2)C2CC(=O)N(c3ccc(OC)cc3)C2=O)cc1 (configuration not stated)	.	67	53	.	.	.
Cc1ccc(C(=O)Oc2cccc(NC(=O)c3cccs3)c2)cc1S(=O)(=O)N1CCOCC1	.	.	58	.	.	.
Cc1cc(C(C)(C)C)oc1C(=O)Nc1ccc(CC(=O)O)cc1	.	.	.	.	.	.
S=C(NCc1ccco1)N1CCN(Cc2ccc(Cl)cc2Cl)CC1	31.8	.	.	.	.	.
CC1CCCCN1C(=O)Cn1c(=O)n(CCC(=O)NCc2ccco2)c(=O)c2sccc21 (configuration not stated)	.	.	.	.	.	.
COC(=O)c1ccc(CSc2nnc3ccccn23)o1	.	52	.	.	.	.
CC(NC(=O)c1cnc2n(c1=O)CCS2)c1ccccc1 (configuration not stated)	.	.	.	.	.	.
Cc1ccc(SCCNC(=O)c2ccc(C)c([N+](=O)[O-])c2)cc1	.	51	.	.	.	.
Cc1occc1C(=O)NNC(=O)Cc1ccccc1	.	.	.	.	.	.
CC(=O)Nc1nc(C2COc3ccccc3O2)cs1 (configuration not stated)	.	.	.	.	.	.
O=C(CCCn1nnc(-c2cccnc2)n1)c1ccc(F)cc1	.	76	53	.	.	.
Cc1cc(C)cc(OCCCCCNCCO)c1	.	/	/	.	/	/
COc1ccc(CCNC(=O)CNCC2CCCO2)cc1OC (configuration not stated)	.	.	.	.	.	.
Cc1ccc(-c2nn(-c3ccccc3)cc2/C=N/NC(=O)CSc2nnc(C)n2-c2ccccc2)cc1	.	.	55.9	.	.	.
COc1ccc(N2C(=O)CCC(C(C)=O)=C2C)cc1	.	.	.	.	.	.
CCN(c1ccc(NC(=O)COC(=O)c2ccc(C)c(S(=O)(=O)N3CCOCC3)c2)cc1)C(C)C	.	.	.	.	.	.
CCOC(=O)c1[nH]c2ccc(OCC)cc2c1NC(=O)CN1CCN(c2ccccn2)CC1	.	.	.	.	.	.
CN1CCN(Cc2c(C#N)c3ccccc3n2C)CC1	.	.	.	.	.	.
